Measured values published in PubChem BioAssay AID1554 (Broad Institute, 2009).
In all, about 300,000 compounds went through this assay and about 520 (0.17%) were called active. For the sample, actives were picked, then their nearest neighbours and some compounds at random. Values without a mark were called inactive. Rule as the data show it: active = inhibition above about 50%; inconclusive = no clear call, values can overlap the other calls; inactive = below that.

Assay: PubChem AID 1554
Details: BJeLR (HRASV12) viability, CellTiter-Glo ATP luminescence, 48 h; stronger effect = higher value; concentration not given here

With `COc1ccc(Nc2ncc(F)c(N3CCOCC3)n2)cc1` as the compound, how does the inhibition read?
The inhibition was -4.96%.

With `O=C1C2CCCN2C(=O)N1CCCCN1CCN(c2cccc(C(F)(F)F)c2)CC1` (stereo not given) as the compound, how does the inhibition read?
The inhibition was -4.72%.

With `Clc1ccc2c(c1)C1=C(C(c3ccncc3)O2)C(c2ccc(Br)cc2)n2ncnc2N1` (stereo not given) as the compound, how does the inhibition read?
Its inhibition is -10%.

Which inhibition does the source give for `O=C(c1cccc(F)c1)N1CCC(O)(c2cccnc2)CC1` here?
The inhibition was 1.27%.

Which inhibition does the source give for `CN(c1ccccc1)S(=O)(=O)c1cccc(C(=O)NNC(=O)c2ccncc2)c1` here?
Its inhibition is -13.6%.

Which inhibition does the source give for `CN(C)CCN(Cc1ccccc1)S(=O)(=O)c1csc(C(N)=O)c1` here?
The inhibition was 7.25%.

Which inhibition does the source give for `COc1ccc(CCNC(=O)COC(=O)Cc2cc(OC)c(OC)c(OC)c2)cc1` here?
Its inhibition is 0.941%.

With `CCOC(=O)c1c(C)nc(-c2ccccc2)nc1NC(=O)C(C)C` as the compound, how does the inhibition read?
The inhibition was -1.6%.

Which inhibition does the source give for `COC(=O)C(C(=O)Nc1cccc(Cl)c1C)C1CCCC1` (stereo not given) here?
The inhibition was -7.59%.

Which inhibition does the source give for `CC1COc2ccccc2N1S(=O)(=O)c1ccccc1` (stereo not given) here?
The inhibition was -0.313%.

For `Cn1cc(CCC(=O)N2CCCC(C(=O)c3ccc(C(C)(C)C)cc3)C2)cn1` (stereo not given), which inhibition is on record?
The inhibition was -7.89%.

With `Cc1nnc(SCC(=O)N2c3ccccc3C(C)(c3ccc(Cl)cc3)CC2(C)C)s1` (stereo not given) as the compound, how does the inhibition read?
The inhibition was 13.1%.

With `O=C(NCc1ccc2c(c1)OCO2)c1cc2c(s1)CS(=O)(=O)C2` as the compound, how does the inhibition read?
Its inhibition is 5.68%.

For `O=C(/C=C/c1ccco1)Nc1ccc(Oc2ccccc2)cc1`, which inhibition is on record?
The inhibition was 66.3% (active).

With `O=C(NCCOc1cccnc1)c1ccc(OC2CCN(Cc3ccccn3)CC2)cc1` as the compound, how does the inhibition read?
The inhibition was 113% (active).

For `Cc1cccc(NC(=O)/C=C/c2ccc3c(c2)OCO3)n1`, which inhibition is on record?
Its inhibition is -11.7%.

With `Nc1nc(-c2sc3nc4c(cc3c2N)CCCC4)nc(N2CCOCC2)n1` as the compound, how does the inhibition read?
The inhibition was -1.17%.

Which inhibition does the source give for `COCCNS(=O)(=O)c1cc(Br)ccc1OC` here?
The inhibition was -2.67%.

With `CCOc1ccc(C(CC(=O)O)n2cnnn2)cc1OC` (stereo not given) as the compound, how does the inhibition read?
The inhibition was -0.928%.

Which inhibition does the source give for `O=C(Oc1ccc(-c2nc(-c3ccccn3)no2)cc1)c1ccccc1` here?
Its inhibition is 61.8% (active).

With `CCCCOc1ccc(C(=O)NN2CCN(C)CC2)cc1` as the compound, how does the inhibition read?
The inhibition was 1.04%.

For `COc1cccc(-c2cc(C(=O)N3CCN(c4ccccc4OC)CC3)no2)c1`, which inhibition is on record?
Its inhibition is -5.2%.

With `O=c1c(Cl)c(NC2CC2)cnn1-c1ccccc1` as the compound, how does the inhibition read?
The inhibition was -3.03%.

For `CSCCC(NC(=O)COc1ccccc1)C(=O)OCCOc1ccc(F)cc1` (stereo not given), which inhibition is on record?
Its inhibition is -6.51%.

With `O=C(CN1C(=O)c2cccnc2Oc2ccc(Cl)cc21)NCCc1ccccc1` as the compound, how does the inhibition read?
The inhibition was 2.42%.

For `COC(=O)c1c(C(=O)OC)c(-c2cccc(C)c2)n2c1CS(=O)C2` (stereo not given), which inhibition is on record?
Its inhibition is 0.411%.

For `COc1cc(-c2c(-c3ccc4c(c3)OCO4)noc2C)ccc1F`, which inhibition is on record?
The inhibition was -5.31%.

For `O=C(c1ccc(OC2CCN(Cc3ccccn3)CC2)cc1)N1CCCCCC1`, which inhibition is on record?
Its inhibition is -3.12%.

Which inhibition does the source give for `COC(=O)CN1C(=O)C(C)(C)Oc2ccc(C(=O)Nc3cccc(OC)c3)cc21` here?
The inhibition was -4.31%.

Which inhibition does the source give for `COc1ccccc1NC(=O)c1cc(N2C(=O)C3C4CCC(C4)C3C2=O)ccc1Cl` (stereo not given) here?
Its inhibition is -10.4%.

With `COc1ccc(S(=O)(=O)Nc2ccc3c(c2)OCO3)cc1Cl` as the compound, how does the inhibition read?
The inhibition was 4.86%.

With `COc1cc(/C=C(\C#N)c2nc3ccccc3[nH]2)ccc1O` as the compound, how does the inhibition read?
Its inhibition is -5.76%.

For `CCCc1cc(=O)[nH]c(SCC(=O)OCc2ccccc2)n1`, which inhibition is on record?
Its inhibition is -0.726%.

For `COc1ccccc1N1CCN(C(=O)c2cc(=O)c3cc(C)cc(C)c3o2)CC1`, which inhibition is on record?
The inhibition was 58.9% (active).

For `CCOC(=O)c1sc(NC(=O)CSc2nc(O)c(Cc3ccccc3)c(=O)[nH]2)nc1C`, which inhibition is on record?
The inhibition was 5.77%.

With `COc1cccc(C(=O)Nc2ccc(N3CCN(C(=O)c4ccco4)CC3)cc2)c1` as the compound, how does the inhibition read?
Its inhibition is 11.7%.

With `Cc1ccc(Cn2cc(C(=O)NN)c(=O)c3ccc(F)cc32)cc1` as the compound, how does the inhibition read?
The inhibition was -4.45%.

For `COc1cc2c(C(=O)N(C)c3cc(Cl)ccc3OC)cn(C)c(=O)c2cc1OC`, which inhibition is on record?
The inhibition was -4.19%.

With `CSc1nc(C)nc(C2CC2)c1C#N` as the compound, how does the inhibition read?
Its inhibition is -2.16%.

For `COc1cc([N+](=O)[O-])ccc1NC(=S)N1CCN(c2ccccn2)CC1`, which inhibition is on record?
Its inhibition is -1.41%.

For `COc1ccc(C(C(O)C(=O)c2c[nH]c3ccccc23)N2CCN(c3ccccc3)CC2)cc1` (stereo not given), which inhibition is on record?
Its inhibition is 0.745%.

For `COc1ccc(S(=O)(=O)N2CCCCCC2)cc1C(=O)N(C)Cc1cccc(OC)c1OC`, which inhibition is on record?
The inhibition was -3.35%.

With `Cc1ccc(OC(=O)c2cncc(Br)c2)c(C)c1` as the compound, how does the inhibition read?
Its inhibition is -5.3%.

With `COc1cccc(NC(=O)c2ccccc2N(Cc2ccccc2)S(C)(=O)=O)c1` as the compound, how does the inhibition read?
Its inhibition is 3.05%.

For `Cc1ccc(NC(=O)/C(=C/c2ccc([N+](=O)[O-])cc2)NC(=O)c2ccccc2)cc1`, which inhibition is on record?
Its inhibition is -1.53%.
